Screening data from PubChem BioAssay.
In the library only some 4% were active in any assay of this set; here they are far more common.
GDH-TPI counter – GDH-TPI coupling enzyme inhibitors, primary screen, artefact control for M. tuberculosis FBA inhibitor project, biochemical, absorbance, full deck; inhibition, % at 4.8 µM; GDH-TPI coupled enzyme counterscreen, NADH absorbance; 360,000 compounds, 1.2% hits;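 also: 0% = DMSO wells and 100% = wells lacking the enzyme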
MazEF act – activators of E. coli MazEF toxin-antitoxin RNase, primary screen, biochemical, fluorescence, uHTS; Endoribonuclease toxin MazF (Escherichia coli (strain K12)), P0AE70; FAM/BHQ RNA-DNA oligo cleavage fluorescence, 5 h; activation, % at 20 µM; 350,000 compounds, 0.32% hits; AID 504720, 2011; in the data active = activation above about 50%
CCHF vOTU inh – CCHFV vOTU protease inhibitors, primary screen, biochemical, Pep-AMC substrate, fluorescence. Crimean-Congo hemorrhagic fever virus L polyprotein viral ovarian tumor (vOTU) protease …. inhibition, % at 11.5 µM. 370,000 compounds, 0.55% hits. AID 651958, 2012; also: 0% = vehicle wells with enzyme and 100% = no enzyme wells
Mtb bLac sens – beta-lactam sensitization of Mtb H37Rv, H37Rv; M. tuberculosis H37Rv growth with meropenem, percent inhibition; inhibition, % at 25 µM; 330,000 compounds, 0.27% hits; call rule not given here;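 also: growth measured after seven days incubation then overnight dye step; 0% = bacteria only wells and 100% = bacteria with antibiotic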
FBA Mtb inh – Mtb FBA enzyme inhibitors, primary screen, biochemical, fluorescence, strain H37Rv; Fructose-bisphosphate aldolase (Mycobacterium tuberculosis (strain ATCC 25618 / H37Rv)), …; purified M. tuberculosis FBA, fluorescence read-out; inhibition, % at 1 µM; 360,000 compounds, 2.3% hits; AID 588726, 2011; in the data active = inhibition above about 27%;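 also: 0% = vehicle and 100% = reference inhibitor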
Target sequence (P9WQA3 whole entry, looked up): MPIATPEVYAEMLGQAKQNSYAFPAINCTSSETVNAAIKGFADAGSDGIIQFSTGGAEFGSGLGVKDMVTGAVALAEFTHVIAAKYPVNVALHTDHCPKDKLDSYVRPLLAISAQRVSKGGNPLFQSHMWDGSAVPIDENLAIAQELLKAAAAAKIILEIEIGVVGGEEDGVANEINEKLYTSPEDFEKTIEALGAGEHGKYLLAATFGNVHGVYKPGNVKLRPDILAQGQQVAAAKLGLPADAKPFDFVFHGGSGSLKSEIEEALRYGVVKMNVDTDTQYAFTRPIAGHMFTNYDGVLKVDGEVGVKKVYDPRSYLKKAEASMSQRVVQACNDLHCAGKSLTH
Numbers without * were called inactive; . = no result given; + = active, no number. Rule as the data show it, unless noted: active = inhibition above about 30%; inactive = the rest.

SMILES	GDH-TPI counter	MazEF act	CCHF vOTU inh	Mtb bLac sens	FBA Mtb inh
Cc1cc(-c2ccccc2)[nH]c(=O)c1S(=O)(=O)c1ccccc1	27	2	-9	-13	107*
COCc1cc(=O)n2c([nH]c3ccccc32)c1C#N	19	8	-225	3	+
CC(C)OC(=O)c1c2nc3ccccc3nc2n2c1[nH]c(=O)c1ccccc12	.	.	.	99	.
Cc1ccc(S(=O)(=O)/N=C/c2ccc(N(C)C)cc2)cc1	35*	-10	9	3	-2
CC(=O)OC[C@H]1O[C@@H](Oc2cc3ccc(=O)oc3cc2OC(C)=O)[C@H](OC(C)=O)[C@@H](OC(C)=O)[C@@H]1OC(C)=O	11	6	-347	.	+
CCC(=O)Nc1cc2nn(-c3ccc(C)cc3)nc2cc1C	13	1	-14	1	6
COC(=O)c1cn(-c2ccc3c(c2)[C@@]2(CC(=O)N(C)C2c2ccccc2)C(=O)N3CC(C)C)nn1 (some centres undefined)	.	.	-4	.	.
COc1ccc(/C=N\NC(=O)/C(=C\Nc2nccc(C)n2)NC(=O)c2ccccc2)cc1	63*	3	11	-2	0
Oc1ccc(/C=N/Nc2nccnc2Cl)c(O)c1	26	9	5	0	-1
Cc1cc(OCC(=O)NCC2CCC(C(=O)O)CC2)c2c(C)c(C)c(=O)oc2c1 (centres undefined)	6	-10	-12	-2	21
CNc1cncc(-c2ccc(OCCCN(C)C)nc2)n1	14	.	-318	.	+
CN1\C(=C/C=C/C=C/C=[N+](C)C)C(C)(C)c2ccccc21	-5	477*	8	.	-10
COc1ccc(C2CC(c3ccccc3C(F)(F)F)=NN2c2ccc(S(N)(=O)=O)cc2)cc1 (centres undefined)	-10	1	-192	.	+
COc1ccc(-c2cc(=O)c3cc(OC)ccc3o2)cc1	5	-30	-7	-5	26
O=C(CCc1ccc(O)cc1)c1c(O)cc(O)cc1O[C@@H]1O[C@H](CO)[C@@H](O)[C@H](O)[C@H]1O	33*	0	8	1	2
CCN1CCN(c2oc(-c3ccc([N+](=O)[O-])cc3)nc2C#N)CC1	1	6	-3	-5	-1
O=C(NC(CO)(CO)CO)c1coc(=O)c(Br)c1	44*	8	1	-1	5
Cc1c(OC(C)C(=O)NCc2ccccn2)ccc2c3c(c(=O)oc12)CCC3 (centres undefined)	13	13	-7	99	30*
O=c1[nH]nc(Cc2ccc3ccccc3n2)c2ccccc12	6	74*	-4	13	-5
O=C(CSc1nnc(-c2ccccn2)n1-c1ccc(Cl)cc1)Nc1ccc(S(=O)(=O)Nc2nccs2)cc1	.	.	7	.	.
CC(=O)c1ccc2c(c1)C1C=CCC1C(C(=O)O)N2 (centres undefined)	8	-7	50*	.	-14
C=CCN(CC#Cc1ccccc1)Cc1ccc(OC)cc1	.	.	0	.	.
O=C(N/N=C/c1ccco1)c1cc(-c2cccc(Br)c2)nc2ccccc12	41*	2	2	47	-1
COc1cc2ccc(=O)oc2cc1O	20	-2	-285	-10	+
Cc1ccc(C(=O)Nc2ccc3c(c2)C(=O)NC3=O)cc1	3	-5	-15	-4	16
SMILES	GDH-TPI counter	MazEF act	CCHF vOTU inh	Mtb bLac sens	FBA Mtb inh
COc1ccc(OC)c2c1C(=O)C(Cl)=C(Cl)C2=O	3	0	-12	2	-2
COCCNC(=O)c1c(N)n(-c2ccccc2)c2nc3ccccc3nc12	18	4	-87	2	148*
CC(C)=CCC[C@H](C)CC1Cc2[nH]c(=S)[nH]c(=O)c2C(c2ccc(F)cc2)O1 (some centres undefined)	.	.	0	.	3
CCC(=O)/C=C1/Sc2ccccc2N1CC	39*	6	13	2	0
Cc1ccc(S(=O)(=O)Nc2nc(C)c(C(=O)NN)s2)cc1	30	-4	7	1	6
C=CCC12C=C(OC)C(=O)C(C1=O)C1c3ccccc3CC12 (centres undefined)	.	.	0	.	.
CN(C)c1nc(N(C)C)n(Cc2c(Cl)cccc2Cl)n1	-2	3	3	-3	0
COc1ccc(/C=C2\SC(N3CCCCC3)=NC2=O)cc1	47*	-45	8	-6	2
